Measurements as given in publication PMC5540273 (PLoS ONE, 2017).

Assays:
Conditions in all cases: concentration: 1 μM, replicates: in singlicate; n = 1
PFTAIRE2 = test system: PFTAIRE2
PFTK1 = test system: T1, PFTK1
T1 construct: gene CDK14

PHKG1 = test system: PHKG1
PHKG2 = test system: PHKG2
PIK3C2B = test system: PIK3C2B
PIK3C2G = test system: PIK3C2G
PIK3CA = test system: PIK3CA
PIK3CB = test system: PIK3CB
PIK3CD = test system: PIK3CD
PIK3CG = test system: PIK3CG
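Note: KINOMEscan kinase panel screen.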

Compound	%Inh (PFTAIRE2)	%Inh (PFTK1)	%Inh (PHKG1)	%Inh (PHKG2)	%Inh (PIK3C2B)	%Inh (PIK3C2G)	%Inh (PIK3CA)	%Inh (PIK3CB)	%Inh (PIK3CD)	%Inh (PIK3CG)
Cc1ccc(-c2nc(Nc3ccncc3)c3ccccc3n2)s1 [GSK189015]	22%	28%	9%	0%	0%	0%	0%	0%	0%	0%
CS(=O)(=O)Cc1ccc(Nc2nccc(-c3c(-c4cccc(NC(=O)C5CCCCC5)c4)nn4ncccc34)n2)cc1 [GSK350559]	0%	18%	4%	9%	0%	27%	12%	4%	0%	4%
COC(=O)C(Cc1ccccc1)NC(=O)NC1CCN(c2ccnc(Nc3ccc(F)cc3)n2)C1 (centres unmarked) [GSK1379714]	14%	0%	2%	0%	0%	73%	0%	0%	27%	1%
CCn1c(-c2ccccc2)nc2cnccc21 [SB-733416]	0%	27%	0%	0%	0%	0%	0%	0%	13%	0%
COc1ccc(-c2coc3ccc(-c4nnc(C)o4)cc23)cc1	0%	9%	0%	20%	0%	21%	0%	0%	0%	12%
Cl.Cl.Cl.N#Cc1ccc(CCNc2nccc(-c3cccc(CN4CCNCC4)c3)n2)cc1 [GSK2137462]	16%	14%	25%	23%	0%	0%	1%	13%	0%	12%
O=C(Nc1n[nH]c2nc(-c3ccco3)c(Br)cc12)C1CCN(Cc2ccccc2)C1.O=C(O)[C@H](O)[C@@H](O)C(=O)O (centres unmarked) [SB-742034]	0%	27%	3%	4%	16%	13%	0%	2%	0%	4%
Cc1ccc(NC(=O)Nc2ccccc2F)cc1-c1ccc(C(=O)Nc2ccncc2)cc1 [GSK1398477]	28%	25%	23%	4%	0%	0%	0%	0%	0%	0%
COc1cc2ncnc(Nc3cccc(Br)c3)c2cc1OC.Cl [GI230329]	14%	16%	15%	0%	8%	0%	0%	2%	0%	0%
Cn1cnc2c(N)ncnc21 [SKF-97623]	0%	0%	0%	0%	0%	0%	0%	0%	0%	4%
COC(=O)c1cccc(NC(=O)NC2CCN(c3ccnc(Nc4ccc(OC)cc4)n3)C2)c1 (centres unmarked) [GSK1379746]	10%	27%	19%	0%	20%	0%	0%	0%	30%	0%
CSc1ccc(-c2nc3n(c2-c2ccncc2)CCC3)cc1 [SKF-105561]	1%	2%	5%	0%	19%	21%	0%	0%	0%	23%
CCn1c(-c2c(N)noc2C)nc2cnccc21 [SB-737856]	15%	33%	0%	0%	1%	0%	0%	100%	3%	0%
CCCCc1nn2ncccc2c1-c1ccnc(NC2CC2)n1 [GW684374]	13%	18%	0%	0%	0%	0%	0%	0%	0%	0%
Cn1cncc1-c1cc2c(Nc3ccc(OCc4ccccc4)cc3)ncnc2cn1 [GW281179]	9%	20%	4%	0%	24%	0%	0%	0%	0%	0%
Cc1cccc2c(-c3ccncn3)c(-c3ccc(F)cc3)nn12 [GW515532]	9%	8%	0%	0%	0%	0%	0%	0%	5%	0%
COc1ccc(CSc2nnc(-c3ccc4ncsc4c3)o2)cc1C(F)(F)F	0%	0%	0%	15%	0%	0%	0%	12%	0%	5%
